Screening results as filed in PubChem.
LASV entry inh = qHTS for Inhibitors of binding or entry into cells for Lassa Virus; Lassa virus pseudotype entry inhibition, cell reporter; Potency, µM (titrated, usually from 37.9 µM), most hits filed as inhibitors; actives 1.2% (n = 300,000); AID 540256, 2011; calls by dose curve; tested in HEK293 cells; note: nearly all actives have a fitted effect of over 50% in size
Marburg entry inh = qHTS for inhibitors of binding or entry into cells for Marburg Virus; Marburg virus pseudotyped entry inhibition, cell reporter; Potency, µM (series often up to 37.8 µM), usual class: inhibitors; actives 1.8% (n = 300,000); AID 540276, 2011; calls by dose curve; tested in HEK293 cells
Cycloheximide cs = Cycloheximide Counterscreen for Small Molecule Inhibitors of Shiga Toxin; cell reporter, cycloheximide protein synthesis inhibition counterscreen; max response, %; actives 12% (n = 300,000); in the data active = max response mostly above about 13%, no sharp cut-off; inactive = mostly below about 14%; note: read at 38.3 µM for the half of the compounds with a filed dose
Shiga toxin inh = A qHTS for Small Molecule Inhibitors of Shiga Toxin; Vero cells, Shiga toxin protein synthesis inhibition reporter; inhibition, % at 38.7 µM; actives 9.2% (n = 290,000); AID 2315, 2010; in the data active = inhibition mostly above about 28%, no sharp cut-off; inactive = mostly below about 43%
Each line names hits and unclear results; the compound was inactive in the other large screens. This is a sample that favours compounds with a hit; in the whole collection about 12% have one here.

Cc1cccc(/C=N/NC(=O)c2ccc(NC(=O)c3ccc(Cl)cc3)cc2)n1	Marburg entry inh inconclusive, Cycloheximide cs 11
NC(=O)c1ccccc1N/C=C/C(=O)c1ccc(Cl)cc1Cl	LASV entry inh inconclusive, Marburg entry inh 5.6µM, Cycloheximide cs 33, Shiga toxin inh 72
Cn1c(NC(=O)/C=C\c2ccccc2)cc(=O)n(C)c1=O	Cycloheximide cs 36.3, Shiga toxin inh 79.5
CCc1c(C(=O)NCCc2ccc(OC)c(OC)c2)[nH]c(C)c1C(C)=O	none
Cc1ccc(-c2csc(NC(=S)NC(=O)c3cccs3)n2)cc1	none
CC(C)(C)c1csc(NC(=O)CSC2=NCCS2)n1	LASV entry inh inconclusive
O=C(O)c1cc(S(=O)(=O)N2CCCCC2)ccc1Cl	none
c1cnc(OCCN2CC2)cn1	none (no result: Cycloheximide cs, Shiga toxin inh)
C=CCn1c(NC(=O)c2ccccc2)nc2ccccc21	Cycloheximide cs 42.7, Shiga toxin inh 52.8 (no result: LASV entry inh, Marburg entry inh)
COc1cc(CNC(=O)C2CC2)ccc1OCc1ccccc1	LASV entry inh inconclusive, Cycloheximide cs 46, Shiga toxin inh 64
COc1cccc(/C=C/C(=O)OCC(=O)Nc2cccc(S(=O)(=O)N(C)C)c2)c1	Cycloheximide cs 15.1
CN(C)CCNc1ncnc2c1sc1nc(-c3ccccc3)c3c(c12)CCCC3	LASV entry inh inconclusive, Marburg entry inh 10µM
N#C/C(=C\c1ccc(N2CCOCC2)o1)C(=O)NCC1CCCO1 (centres undefined)	none
CCOc1ccc(NS(=O)(=O)c2c(C)nc3sc(CC)nn3c2=O)cc1	none
O=C(Nc1nccs1)c1ccc(-c2ccccc2[N+](=O)[O-])o1	LASV entry inh inconclusive, Marburg entry inh inconclusive, Cycloheximide cs 54, Shiga toxin inh 106
COCCOCCn1c(CCCO)nc2ccccc21	none
CC(=O)NS(=O)(=O)c1ccc(NC(=S)NC(=O)C2CCC2)cc1	LASV entry inh inconclusive, Marburg entry inh inconclusive
CN1CCN(c2ccc(C(F)(F)F)cc2NC(=O)c2ccco2)CC1	Marburg entry inh 10µM
Cc1ccc(/C=C2\OC(=O)c3ccccc32)cc1	LASV entry inh inconclusive, Cycloheximide cs 53, Shiga toxin inh 107
CS(=O)(=O)c1ccc(Cl)c(NC(=O)CSc2nc3ccccc3c(=O)n2Cc2ccco2)c1	none (no result: Cycloheximide cs, Shiga toxin inh)
COCCn1c(SCC(=O)c2ccc3c(c2)OCCO3)nnc1-c1ccoc1C	Cycloheximide cs 111, Shiga toxin inh 105
O=C(CN1CCN(c2cccc(Cl)c2)CC1)NCc1ccccc1	none (no result: LASV entry inh, Marburg entry inh)
COc1ccc(C(=O)N=c2sc3ccccc3n2C)cc1	LASV entry inh inconclusive, Marburg entry inh inconclusive, Cycloheximide cs 53, Shiga toxin inh 107
Cc1cc(NC(C)c2ccccc2)n2ncc(-c3ccccc3)c2n1 (centres undefined)	Cycloheximide cs 44, Shiga toxin inh 69 (no result: LASV entry inh, Marburg entry inh)
O=C(O)c1cc(N/N=C/c2ccc3c(c2)OCCO3)ccc1Cl	LASV entry inh 1.6µM, Marburg entry inh inconclusive, Cycloheximide cs 109, Shiga toxin inh 116
Cn1cnc(S(=O)(=O)N2CCC(C(=O)NCc3ccccc3Cl)CC2)c1	none (no result: Marburg entry inh, Cycloheximide cs, Shiga toxin inh)
Cc1nn(C)cc1CN(C)C(=O)c1cc(COc2ccc(F)cc2F)on1	none (no result: LASV entry inh, Marburg entry inh)
Cc1ccc(-c2nc3ccc([N+](=O)[O-])cc3[nH]2)cc1	Cycloheximide cs 16.0, Shiga toxin inh 123.7 (no result: LASV entry inh, Marburg entry inh)
Cc1ccc(NC(=O)CCN2CCCCC2)cc1	Cycloheximide cs 29, Shiga toxin inh 41 (no result: LASV entry inh, Marburg entry inh)
Cc1c(/C=C/C(=O)c2cccs2)cnn1C	LASV entry inh inconclusive, Cycloheximide cs 33.4, Shiga toxin inh 95.6
COC(=O)C(NC=O)C(O)(Cc1ccccc1)C(F)(F)F (centres undefined)	Cycloheximide cs 57, Shiga toxin inh 74
COc1ccc(NC(=O)C(Cl)=C(Cl)Cl)cn1	LASV entry inh inconclusive, Marburg entry inh inconclusive, Cycloheximide cs 23
O=C(C1COc2ccccc2O1)N1CCN(Cc2ccccc2)CC1 (centres undefined)	none (no result: LASV entry inh, Marburg entry inh, Shiga toxin inh)
CNC(=S)N/N=C/c1ccc2c(c1)OCCO2	Cycloheximide cs 36, Shiga toxin inh 73
O=C(NCCCN1CCOCC1)c1nn(-c2ccccc2)c(=O)c2ccccc12	LASV entry inh inconclusive (no result: Cycloheximide cs, Shiga toxin inh)
O=C(NN=C1CCCCCC1)c1ccc(Cl)s1	Marburg entry inh inconclusive
Cc1ccc(C(=O)CSc2nc3ccccc3c(=O)[nH]2)cc1C	Marburg entry inh inconclusive
COc1cc(NC(=O)CCC(=O)c2cccs2)cc(OC)c1	none
CN(C)c1ccc(/C=N\NC(=O)c2cccc3cc[nH]c23)cc1	Cycloheximide cs 32, Shiga toxin inh 56 (no result: LASV entry inh, Marburg entry inh)
Cc1ccc(-c2noc(CSc3ccccc3)n2)cc1	Marburg entry inh inconclusive, Cycloheximide cs 33, Shiga toxin inh 77
O=C(CC(C(=O)O)c1ccc(Cl)cc1)c1ccccc1 (centres undefined)	none
Cc1c(-c2ccccc2)nc(-c2ccccc2)[nH]c1=O	Marburg entry inh inconclusive
CCc1ccc(N2C(=O)CC(NNc3nc4ccccc4s3)C2=O)cc1 (centres undefined)	Marburg entry inh inconclusive
CC1=C(C(=O)N2CCOCC2)C(c2ccc(OC(F)F)cc2)NC(=S)N1c1ccccc1 (centres undefined)	LASV entry inh inconclusive
COc1ccc(Cc2nc3ccc(C(=O)N(C)CC4COCCO4)cc3o2)cc1 (centres undefined)	Cycloheximide cs 39, Shiga toxin inh 72
Cc1ccc(/C=N/NC(=O)c2ccc(Br)o2)s1	Marburg entry inh inconclusive, Cycloheximide cs 42.9, Shiga toxin inh 81.7
CC(C)OC(=O)C1OC1(C)c1ccccc1 (centres undefined)	none (no result: Cycloheximide cs, Shiga toxin inh)
CCCCn1c(O)c(/C(C)=N/NC(=O)Nc2ccccc2)c(=O)[nH]c1=O	Cycloheximide cs 31, Shiga toxin inh 39 (no result: LASV entry inh, Marburg entry inh)
CC(NC(=O)CN(C)S(=O)(=O)c1ccc(Br)s1)c1ccccc1 (centres undefined)	Cycloheximide cs 36.0, Shiga toxin inh 84.1
C/C(=N\NC(=O)c1ccc(NS(=O)(=O)c2cccs2)cc1)c1cccs1	none
Cc1ccc(NC(=O)c2sccc2C)cc1S(=O)(=O)N(C)C	Cycloheximide cs 28
O=C(CNS(=O)(=O)c1cccs1)N1CCCCC1	none
CCN(CCn1cccn1)C(=O)c1cc(COc2ccc(F)cc2Cl)on1	none (no result: LASV entry inh)
Cc1ccc(/C(N)=N/OC(=O)c2ccco2)cc1	LASV entry inh inconclusive, Marburg entry inh inconclusive, Cycloheximide cs 21.8, Shiga toxin inh active
O=C(Cc1ccc(NS(=O)(=O)c2cccc(C(F)(F)F)c2)cc1)NCCN1CCOCC1	none (no result: Cycloheximide cs, Shiga toxin inh)
O=C(CCc1nnc(CCc2ccccc2)o1)N1CCCC1c1nccs1 (centres undefined)	Cycloheximide cs 16.3 (no result: LASV entry inh, Marburg entry inh)
O=C(Nc1cccnc1)c1cc2c(ccc3ccccc32)o1	LASV entry inh inconclusive, Marburg entry inh inconclusive, Cycloheximide cs 57, Shiga toxin inh 40
COc1cccc(N=c2oc3ccccc3cc2-c2nc3ccccc3[nH]2)c1	LASV entry inh inconclusive, Marburg entry inh inconclusive, Cycloheximide cs 37.7, Shiga toxin inh 63.4
Cc1ccc(CNC(=O)C2CCCN(S(=O)(=O)c3ccc(F)cc3)C2)cc1 (centres undefined)	Marburg entry inh inconclusive
O=C(Nc1ccccc1)c1snc2c(=O)[nH]cnc12	Cycloheximide cs 16
C=CCNC(=S)Nc1sc2c(c1C#N)CCCC2	Cycloheximide cs 23
COc1ccc(Br)cc1/C=N/Nc1cccc(C(=O)O)c1	Cycloheximide cs 49
CCC(C(=O)Nc1nnc(-c2ccco2)s1)c1ccccc1 (centres undefined)	none
